# In PubChem BioAssay (NCI):
# This is part of a sample that, as a whole, favours compounds with a hit. Of some 83,000 tested, about 20% had one in any assay.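 Growth was measured after 48 h exposure to one concentration of compound in 96-well plates. Values under 10 count as active.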 Calls of active or inactive are those of the source.
# Tested on: HL-60(TB) leukemia
# Assay: NCI-60 one-dose screen, 48 h (100 = growth as untreated, 0 = no growth, -100 = all killed)
# Settings: 10 µM unless noted
row,Structure (SMILES),growth
1,Cc1cccc(NC(c2cc3cccc4ccc5cccc2c5c43)c2nnnn2C(C)(C)C)c1C (centres undefined),91.9% (inactive)
2,COc1ccccc1/C=C/C(=O)c1nnn(-c2ccc(C(=O)O)cc2)c1C,83.2% (inactive)
3,N#Cc1nc(-c2ccccc2)oc1N1CC[C@@H](CO)C1,90.6% (inactive)
4,O=[N+]([O-])c1ccc(-c2nnc(SCc3ccc(O)c4ncccc34)n2-c2ccccc2)cc1,32.5% (inactive)
5,CSc1ccc(/C(=N/N=C(N)N)c2ccccc2)cc1,-17.1% (active)
6,CNC(=O)Nc1ccc(Nc2cc(-c3ccc(-n4cccn4)cc3)[nH]n2)c(C)c1,92.7% (inactive)
7,COc1c(N2CC3CCCNC3C2)c(F)cc2c(=O)c(C(=O)N/N=C/c3ccc(Br)cc3)cn(C3CC3)c12 (centres undefined),84% (inactive)
8,C=C(C)[C@@H]1CC[C@]2(C(=O)ON)CC[C@]3(C)[C@H](CC[C@@H]4[C@@]5(C)C/C(=C/c6ccc(Br)cc6)C(=O)C(C)(C)[C@@H]5CC[C@]43C)[C@@H]12,43.6% (inactive)
9,O=c1c2ccccc2cc2n1CCN=C2c1ccccc1,97.8% (inactive)
10,CCN(CC)CCCC(C)NCC(=O)NC(c1ccc2c(c1)OCO2)c1cc(Cl)c2cccnc2c1O (centres undefined),7.29% (active)
11,O=C1Nc2cc(OC(F)(F)F)ccc2Oc2ccc(-c3ccnc(N4CCNCC4)c3)cc21,-41.4% (active)
12,COc1cc2cc(Oc3ccc(NC(=O)c4cc(C(F)(F)F)cc(C(F)(F)F)c4)cc3)c(C)nc2cc1OCCN1CCOCC1,89.4% (inactive)
13,COc1ccc2c(c1)c(-c1nnc(N)nc1-c1cn(C)c3ccccc13)cn2C,72.6% (inactive)
14,O=C(NCCNc1cc(-c2cn(-c3ccccc3)nc2-c2cccc(O)c2)ccn1)Nc1ccc(Cl)c(C(F)(F)F)c1,84.2% (inactive)
